A selection: hits, their analogues and other compounds. The true share with any hit is near 2.2%.
TrxR1 substrate: rat thioredoxin reductase 1 substrate activity; 390,000 tested, 0.01% active; AID 588456; purified TrxR1 substrate turnover, NADPH consumption readout; Potency, µM (doses to about 114 µM); also: nearly all actives have a fitted effect of over 50% in size
Target sequence (O89049 whole entry, looked up): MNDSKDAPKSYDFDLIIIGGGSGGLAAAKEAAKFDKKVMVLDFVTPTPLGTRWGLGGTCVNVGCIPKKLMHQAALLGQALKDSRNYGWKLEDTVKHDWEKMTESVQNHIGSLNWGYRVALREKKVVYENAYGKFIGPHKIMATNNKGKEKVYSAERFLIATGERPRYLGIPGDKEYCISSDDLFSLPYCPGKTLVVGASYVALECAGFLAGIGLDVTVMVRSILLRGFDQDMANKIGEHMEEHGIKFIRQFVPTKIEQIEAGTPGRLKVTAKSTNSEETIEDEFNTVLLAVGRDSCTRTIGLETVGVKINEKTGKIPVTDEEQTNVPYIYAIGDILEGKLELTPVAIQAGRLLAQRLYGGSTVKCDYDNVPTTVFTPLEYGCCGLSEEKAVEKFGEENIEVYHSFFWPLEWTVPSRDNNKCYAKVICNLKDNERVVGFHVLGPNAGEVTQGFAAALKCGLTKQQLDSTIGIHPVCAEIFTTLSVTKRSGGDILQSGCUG
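Rat TrxR1, dispensed at 90 nM, was prereduced with 400 uM NADPH (final) for 5 min at ~22 deg C, then incubated with compound 15 min before 400 uM selenite. A first-read NADPH fluorescence drop versus no-compound background flagged substrates.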
BRCA1 expr act: activators of BRCA1 expression; 380,000 tested, 1.1% active; MCF7-BRCA1-FFLuc reporter, luminescence, 48 h; response scale: scaled: vehicle 0%, 10 µM genistein 100%; AID 624202; Potency, µM (highest dose often 46.1 µM), actives largely listed as activators; also: nearly all actives have a fitted effect of over 80% in size
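First, MCF7-BRCA1-FFLuc cells (2000/well) attach for 2 h; next, compounds are pin-added and incubated 48 h at 37 °C; finally, luciferase reagent is added and luminescence read after 15 min.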
mIDH1 inhibitor: human IDH1 R132H inhibition; O75874; IDH1-R132H enzyme, NADPH consumption, diaphorase/resazurin fluorescence; Potency, µM (highest dose often 76.6 µM), most hits filed as inhibitors; 390,000 tested, 0.093% active; AID 602179; also: nearly all actives have a fitted effect of over 65% in size
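IDH1-R132H (0.5 ug/mL dispensed) in pH 7.5 Tris buffer was preincubated 30 min with compound, then given a substrate mix of 0.016 mM NADPH and 2 mM alpha-KG for 80 min at room temperature; remaining NADPH was read by diaphorase/resazurin fluorescence.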
rTrxR1 inhibitor: inhibitors of rat thioredoxin reductase 1; recombinant rTrxR1, NADPH fluorescence consumption, selenite substrate; Potency, µM (series often up to 114 µM), actives largely listed as inhibitors; 390,000 tested, 1% active; AID 588453; also: nearly all actives have a fitted effect of over 65% in size
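Rat TrxR1 (90 nM in the dispensed reagent) was pre-reduced with 400 uM NADPH for 5 min at room temperature, then incubated with compound for 15 min. After 400 uM selenite was added, NADPH fluorescence (Ex 340/Em 450 nm) was followed for 8 min.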
Giardia killer: Giardia lamblia killing; 340,000 tested, 0.15% active; AID 540267; Giardia lamblia trophozoite viability; activity change, % at 7.66 µM, hits read low; in the data active = activity change below about -80%; inconclusive = between about -30% and that limit;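 also: parasites exposed to compound for two days anaerobically before the ATP read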
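Killing of trophozoites was scored by loss of ATP luminescence after a 48 hrs anaerobic exposure to compounds at 37 deg C, using 100 cells per well.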
IL2 activator: IL-2 activation; 360,000 tested, 0.065% active; IL-2 activation reporter assay, cell-based qHTS; stimulated with anti-CD3/CD4/CD28 beads; in transgenic mouse T cells; activation, % (series mostly up to about 46 µM); in the data active = activation above about 50%; inconclusive = mostly about 30% to 49%
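Unstimulated transgenic mouse T cells preincubated 60 min with compound, then stimulated with anti-CD3/anti-CD4-coated beads plus anti-CD28 for 18 h at 37 degrees C. IL-2 response read as EGFP and DsRed fluorescence by plate cytometry.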
Numbers stand for hits; . = inactive; ? = inconclusive; / = no result shown; ! = a repeat was not active; [ ] = remark or other dose. Unless noted, calls follow the shape of the dose curve; as a rule, active = well fitted curve in the direction sought with a large enough effect; inconclusive = small, poorly fitted or top-dose-only effect, or another doubt; inactive = no such curve, though single readings can be large; an effect the other way counts as inactive or inconclusive.

SMILES	TrxR1 substrate	BRCA1 expr act	mIDH1 inhibitor	rTrxR1 inhibitor	Giardia killer	IL2 activator
O=C(Cn1c(SCCOc2ccccc2Cl)nc2ccccc21)N1CCCCC1	.	.	.	.	/	/
Cc1cccc(Cn2c(SCc3ccc(C(=O)NCCc4ccccc4)cc3)nc3cccnc32)c1	.	/	.	.	/	/
Cc1cc(C)nc(NC(=O)c2cccs2)n1	.	.	.	.	.	.
CN1CCN(c2cc(=O)n(C3CCCCC3)c(=O)[nH]2)CC1	.	.	.	25.1µM	.	.
COc1ccc(NC(=O)CSc2ccc(-c3ccco3)nn2)cc1	.	.	.	50µM	.	.
O=C(COc1ccccc1)NCC(=O)N1CCCC1	.	.	.	.	.	.
COc1ccc(N2CCN(Cc3cccn3-c3nnc(N4CCN(C5CCCCC5)CC4)s3)CC2)cc1	.	.	.	.	/	/
O=C(Nc1ncc(Cl)cn1)c1cccs1	.	12.6µM	.	.	.	.
CC(C)(C)C(=O)/C(=C/c1ccncc1)n1cncn1	.	.	.	17.8µM	.	.
CCS(=O)(=O)N1N=C(c2ccc(NS(C)(=O)=O)cc2)CC1c1ccccc1 (configuration not stated)	.	.	.	?	.	.
Cc1cc(=O)n2c(C(=O)Nc3ccc(C(=O)OC(C)C)cc3)c(C(=O)Nc3ccccc3)sc2n1	.	.	.	50µM	.	.
O=[N+]([O-])c1nn(-c2ccc3c(c2)OCCO3)n(O)c1=NCCC1=CCCCC1	.	4.47µM	.	.	-92.5	.
Cc1ccc(-c2onc(C)c2C)cc1S(=O)(=O)Nc1ccc(Cl)cn1	.	/	.	.	/	/
COc1ccc(N2C(=O)CS(=O)(=O)C23C(=O)N(Cc2ccccc2F)c2ccccc23)cc1Cl (configuration not stated)	.	.	.	.	/	/
CCc1ccc(NCc2cc3cc4c(cc3n(CC(=O)Nc3ccc(Cl)cc3)c2=O)OCO4)cc1	.	.	.	.	/	/
O=C(NCCc1cccs1)C1CCC(=O)N(CCc2cccc(F)c2)C1 (configuration not stated)	.	.	.	.	.	.
Cc1cc(C)c(S(=O)(=O)NCCc2sc(-c3cccnc3)nc2C)c(C)c1	.	.	.	.	/	/
COc1cccc(NC(=O)CSc2nc(=O)n(Cc3cccnc3)c3c2CCC3)c1	.	.	.	.	/	/
CCOC(=O)C(=Cc1ccc(Br)cc1)C(=O)OCC	.	.	.	25µM	.	.
COc1ccccc1Oc1coc2cc(OC(=O)N3CCOCC3)ccc2c1=O	.	.	.	.	.	.
CCOCC(=O)Nc1nc2ccccc2s1	.	7.9µM	.	.	.	.
O=C(CSc1nc(N2CCCCC2)nc(N2CCCCC2)n1)c1ccccc1	.	.	.	.	.	.
CCOC(=O)CNC(=O)CN1CCCN(S(=O)(=O)c2ccc(Br)s2)CC1	.	.	.	15.8µM	.	.
Cc1ccc(-c2nnc(-c3cccnc3)o2)cc1	.	4.5µM	.	.	.	.
Cc1cc(NC(=O)/C(C#N)=C/c2ccc(-c3ccc(SC(F)F)cc3)o2)n(-c2ccccc2)n1	.	.	.	.	.	100
SMILES	TrxR1 substrate	BRCA1 expr act	mIDH1 inhibitor	rTrxR1 inhibitor	Giardia killer	IL2 activator
Cc1ccc(-n2c(CCC(=O)O)ccc2-c2cccs2)cc1Cl	.	/	.	50.1µM	/	/
O=C1c2oc3ccccc3c(=O)c2C(c2cccs2)N1CCCN1CCOCC1 (configuration not stated)	.	.	.	40µM	.	.
O=C(N/N=C/c1ccc(N2CCOCC2)o1)c1cccc([N+](=O)[O-])c1	.	.	.	3.2µM	.	.
N#C/C(=C\c1ccc(OCc2ccc(Br)cc2)cc1)C(=O)Nc1cccc(C(=O)O)c1	.	7.1µM	.	.	.	.
CC(C)OC(=O)c1nn2c(C(F)(F)F)cc(-c3ccc(Br)o3)nc2c1Br	.	.	.	25.1µM	.	.
Cc1cc(-c2nc3ncccc3o2)ccc1NC(=O)c1ccc([N+](=O)[O-])o1	.	.	.	.	.	.
CCCC(=O)Nc1nc2ccc(OCC)cc2s1	.	6.3µM	.	.	.	.
CCOc1ccc(NC(=O)CSc2nc(-c3ccccc3)c3cc(OCC)ccc3n2)cc1	.	/	.	.	/	/
O=[N+]([O-])c1cccc(/C=N/Nc2nccnc2Cl)c1	.	7.94µM	.	.	.	.
CCCNC(=O)c1nnsc1S(=O)c1ccc(Cl)cc1 (configuration not stated)	.	.	.	0.562µM	.	.
COc1cc(NC(=O)CN(C)S(=O)(=O)c2ccc3[nH]c4c(c3c2)CCCC4)cc(OC)c1OC	.	/	.	.	/	/
CCCc1noc(-c2ccc(-c3ccccc3)cc2)n1	.	8.9µM	.	.	.	.
CCOC(=O)C1=C(O)c2ccccc2C(=O)/C1=C\c1ccc(CC)cc1	.	.	.	10µM	.	.
Cc1ccc(C(=O)Nc2cnc3ccccc3c2)cc1	.	.	.	.	?	.
O=C(/C(Br)=C/Nc1cc(Cl)ccc1Cl)C(F)(F)F	.	.	.	39.8µM	.	.
Cc1[nH]n(-c2ccccc2)c(=O)c1C=Nc1ccc2[nH]c(=O)[nH]c2c1	.	.	.	.	.	52.0
Cc1ccc(C(=O)CCS(=O)(=O)c2ccc(Cl)cc2)cc1	.	.	.	0.562µM	.	.
Cc1ccc(C)c(N2CCN(CCCNC(=O)Cn3ncc4c5ccccc5n(C)c4c3=O)CC2)c1	.	/	.	.	/	/
CCOC(=O)c1ccc(NC(=O)CSc2cc(-c3ccccc3)nc(C)n2)cc1	.	/	.	.	/	/
CC(C)Cc1ccc(/C=C/C(=O)NC2CC2)cc1	.	5.62µM	.	.	.	.
CCc1nnc(NC(=O)c2ccc(-c3ccc(Cl)cc3)o2)s1	.	?	.	.	.	.
CC1=C(C(=O)N2CCCCC2)C(c2ccc(Cl)cc2)n2c(nc3ccccc32)N1 (configuration not stated)	.	.	.	.	/	/
CCOc1ccccc1NC(=O)Cn1c(=O)n(Cc2ccco2)c(=O)c2ccc(C(=O)NC3CCCC3)cc21	.	.	.	.	/	/
CCN(Cc1ccccc1)C(=O)Cn1c(=O)n(-c2ccc(C)c(C)c2)c(=O)c2c(C)c(C)sc21	.	/	.	.	/	/
Nc1c(C2CCCCC2)c(=O)on1C(=O)c1ccccc1	.	.	.	45µM	.	.
COc1cccc(NC(=O)c2ccccc2OCC(=O)Nc2ccc(Br)cc2)c1	.	.	/	.	/	/
Cn1cnc([N+](=O)[O-])c1Oc1ccc2ccccc2c1	.[11.4 µM]	.	.	4µM	.	.

Screens as filed in PubChem.
